Growth data for eight compounds are collected here from PubChem BioAssay (NCI).

Assay in all cases: NCI-60 one-dose screen, 48 h (100 = growth as untreated, 0 = no growth, -100 = all killed)
Details in all cases: 10 µM unless noted

Experiment [1] concerns HCT-15 colon.
Experiment [2] has as its system HT29 colon.
In experiment [3] the test system is SNB-75 CNS.
The test system of experiment [4] is SNB-19 CNS.
Experiment [5] has as its system U251 CNS.
The test system of experiment [6] is PC-3 prostate.
Experiment [7] relates to SK-MEL-5 melanoma.
Experiment [8] has as its system UACC-62 melanoma.
Experiment [9] has as its system LOX IMVI melanoma.
Experiment [10] concerns SK-MEL-28 melanoma.
In experiment [11] the test system is SK-MEL-2 melanoma.
Experiment [12] deals with EKVX NSCLC.
For experiment [13], the system named is SN12C renal.
For experiment [14], the system named is UO-31 renal.
Experiment [15] concerns TK-10 renal.
For experiment [16], the system named is ACHN renal.
The test system of experiment [17] is CAKI-1 renal.
In experiment [18] the test system is A498 renal.
In experiment [19] the test system is CCRF-CEM leukemia.
Experiment [20] relates to MOLT-4 leukemia.

About 83,000 compounds went through this panel and 20% of them were active in at least one assay; those are over-represented in the sample as a whole.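 96-well plates, one dose, 48 hours. Percent growth reported; active if below 10.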 A number with no mark means an inactive call. The source made the active and inactive calls.

As for `NCCCNc1nc2ccc(Cl)cc2c2c(=O)c3cc(F)ccc3sc12`, the growth in experiment [1] was 47.9%; in [2], -12.1% (active); in [3], 54.2%; in [4], 77.1%; in experiment [5] it was 38.1%; in [6] it was 58.2%. Also, the growth is 94.3% in experiment [7]; 97.4% in [8]; -62.3% (active) in experiment [9]; 103% in experiment [10]; 104% in [11]; 81.3% in experiment [12]. The growth was 71% in [13]; 46.3% in experiment [14]; 89% in experiment [15]; 35.4% in experiment [16]; 24.4% in [17]; 23.4% in experiment [18]. Also, the growth was 12.1% in experiment [19] and 8.78% (active) in experiment [20].
As to `CCOC(=O)Nc1ccc(C(=O)/C=C/c2ccccc2)cc1`, the growth is 85.7% in [1]; 37.4% in experiment [2]; 116% in experiment [3]; 81.4% in [4]; 73.6% in experiment [5]; 88.6% in experiment [6]. In addition, the growth in experiment [7] was 92.2%; in experiment [8], 81.5%; in [9], 70.5%; in experiment [10], 101%; in experiment [11] it was 105%; in [12], 105%. Also, the growth in experiment [13] is 87%; in experiment [14], 51.9%; in [15] it was 103%; in [16], 102%; in experiment [17], 105%; in [18], 92.1%. Moreover, the growth in [19] was 91.6%; in [20], 78.8%.
Take `COc1cccc2c(=O)c3c(sc12)c(N1CCNCC1)nc1ccccc13`: the growth was 37.3% in experiment [1]; 0.0883% (active) in experiment [2]; 79.2% in experiment [3]; 80% in experiment [4]; 12.2% in experiment [5]; 68.3% in experiment [6]. Also, the growth in experiment [7] was 95.3%; in experiment [8], 105%; in experiment [9], -29.3% (active); in experiment [10], 107%; in experiment [11] it was 112%; in [12] it was 95.6%. The growth in experiment [13] is 64.3%; in experiment [14], 47.2%; in [15], 90.7%; in [16], 53.1%; in [17], 45.8%; in experiment [18], 61.8%. Also, the growth is 13.8% in [19] and -13.3% (active) in experiment [20].
In the case of `O=C1c2ccccc2NC(n2sc3ccccc3c2=O)N1c1ccccc1` (configuration not stated), the growth in experiment [1] is 91.5%; in experiment [2] it was 90.6%; in experiment [3], 94%; in [4], 101%; in experiment [5], 104%; in [6] it was 92.9%. In addition, the growth is 105% in [7]; 93.3% in experiment [8]; 87.9% in [9]; 116% in [10]; 99.5% in experiment [11]; 85.5% in [12]. Also, the growth is 98.4% in [13]; 78.4% in experiment [14]; 109% in experiment [15]; 99.6% in experiment [16]; 93.9% in experiment [17]; 104% in experiment [19]. Moreover, in experiment [20], the growth is 99.4%.
For `COc1ccc(/C=C/c2c(C(=O)/C=C/c3ccc(C(F)(F)F)cc3)c(C)nc3ccccc23)cc1`, the growth was -20.2% (active) in [1]; 7.38% (active) in [2]; 25.6% in [3]; -43.1% (active) in [4]; -69% (active) in experiment [5]; -23.4% (active) in experiment [6]. Moreover, the growth in experiment [7] was -79.9% (active); in experiment [8], -29% (active); in experiment [9], -91.2% (active); in experiment [10], -50.7% (active); in [11], -12.1% (active); in experiment [12], -18.7% (active). The growth is -42.9% (active) in [13]; -87.7% (active) in experiment [14]; -14% (active) in experiment [15]; -94.3% (active) in experiment [16]; -38% (active) in [17]; -66.3% (active) in [18]. The growth in experiment [19] is 7.64% (active); in experiment [20], 6.21% (active).
Turning to `COc1ccc(OC)c(/C=C/C(=O)N/N=C/c2ccc(Cl)cc2)c1`, the growth in experiment [1] was 29.4%; in [2], 6.49% (active); in experiment [3] it was 44%; in [4], 22.6%; in experiment [5] it was 18.4%; in [6], 26.2%. Besides, the growth in experiment [7] is 30.6%; in experiment [8] it was 42.1%; in [9], 36.7%; in experiment [10], 38.8%; in experiment [11] it was 22.3%; in experiment [12] it was 43.1%. Moreover, the growth was 46.2% in [13]; 30.1% in [14]; 51% in experiment [15]; 48.4% in experiment [16]; 41.8% in experiment [17]; 12.5% in [18]. The growth is 13.7% in experiment [19] and 26.3% in [20].
In the case of `NCCOc1ncccc1/C=C1\c2ccccc2-c2ccc(C(F)F)cc21`, the growth in experiment [1] was 28.8%; in experiment [2] it was 48.9%; in [3], 53.2%; in [4], 40.4%; in [5], 35.9%; in [6], 50.9%. Further, the growth in experiment [7] is 58.2%; in experiment [8], 68.2%; in experiment [9], 12.3%; in experiment [10] it was 82%; in [11], 115%; in experiment [12], 79.7%. For the same compound, the growth was 16.8% in experiment [13]; 31.1% in experiment [14]; 86.6% in experiment [15]; 4.83% (active) in experiment [16]; 35.5% in experiment [17]; 47.5% in experiment [18]. Besides, in [20], the growth was 2.92% (active).
For `c1cc(NCCc2ccncc2)nc(-n2cnc3ccccc32)c1`, the growth in [1] is 90.1%; in experiment [2], 92.7%; in experiment [3], 112%; in experiment [4], 99.9%; in experiment [5], 82.2%; in experiment [6], 83%. The growth in [7] was 93.7%; in experiment [8], 91.2%; in experiment [9], 79.4%; in experiment [10] it was 109%; in [11], 86.8%; in [12] it was 102%. Besides, the growth is 90.4% in [13]; 74.9% in [14]; 86.9% in experiment [15]; 65.4% in experiment [16]; 81.2% in [17]; 69.3% in experiment [18]. Also, in [20], the growth was 86.4%.
